“And” between values parts separate entries of the source, which are not always exact repeats. Equal entries are not always repeated. Inconclusive results are not listed. Some compounds were tested as several samples or in several runs, with calls that do not always agree. The source made the active and inactive calls. The calls were made as follows, unless noted: active = hit-call score of the fitted dose curve at least 0.9, where 1 is the maximum; inactive = score below 0.9.
Key:
[1] = read-out: Interleukin-8 (IL8), CXCL8 (gene 3576); assay: BSK_3C_IL8: BioMAP Diversity Plus: 3C Assay for Interleukin-8 (IL8) Biomarker Activity (AID 2283020); details: primary human endothelial cells (HUVEC); actives raise or lower the signal
Outline: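 Primary human umbilical vein endothelial cells (3C system) were exposed to test chemical for 24 h, then IL-8 was quantified by ELISA. Responses were fitted bidirectionally against DMSO vehicle as baseline.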

[2] = molecular target: human Vitamin D Receptor (VDR), VDR (gene 7421) (UniProt P11473); assay: ATG_VDR_TRANS: Attagene TRANS-FACTORIAL HepG2 Assay for human Vitamin D Receptor (VDR) (AID 2283022; active = hit-call score of the fitted dose curve at least 0.9, where 1 is the maximum)
Outline: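 Multiplexed TRANS reporter in HepG2; 24 h treatment; reporter mRNA by RT-PCR plus capillary electrophoresis; upregulation scored relative to DMSO.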

[3] = BSK_3C_SRB: Viability Assessment in the BioMAP Diversity Plus: 3C Assay (AID 2283023); details: primary human endothelial cells (HUVEC);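 also: cells read 24 h after compound dosing; fitted both ways against DMSO so a hit may be signal rise or drop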
Outline: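 Overt cytotoxicity is gauged in parallel confluent HUVEC cultures by SRB total-protein staining at the time of biomarker measurement, 24 h after dosing. Gain or loss of signal is fitted versus DMSO.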

[4] = read-out: Matrix Metallopeptidase 1 (MMP1), MMP1 (gene 4312); assay: BSK_BE3C_MMP1: BioMAP Diversity Plus: BE3C Assay for Matrix Metallopeptidase 1 (MMP1) Biomarker Activity (AID 2283024); details: primary human bronchial epithelial cells; actives raise or lower the signal
Outline: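 Primary human bronchial epithelial cells were dosed with test chemicals, and MMP1 levels were measured by ELISA 24 h later. Data were fitted bidirectionally against DMSO as the negative control and activity baseline.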

[5] = read-out: Pselectin, SELP (gene 6403); assay: BSK_4H_Pselectin: BioMAP Diversity Plus: 4H Assay for Pselectin Biomarker Activity (AID 2283026); details: primary human endothelial cells (HUVEC); actives raise or lower the signal
Outline: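 Primary human umbilical vein endothelial cells were exposed to test chemical for 24 h, then cell-surface P-selectin was quantified by ELISA. Activity was fitted bidirectionally against DMSO as negative control and baseline.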

[6] = BSK_4H_SRB: Viability Assessment in the BioMAP Diversity Plus: 4H Assay (AID 2283027); details: primary human endothelial cells (HUVEC);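 also: cells exposed to compound for 24 h before staining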;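 as to AC50: curves fitted both ways versus DMSO so AC50 may be loss or gain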
Outline: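 Absorbance at 560 nm of SRB-stained total protein served as the viability read-out in confluent primary human umbilical vein endothelium 24 h after chemical treatment. Curves were fitted bidirectionally against DMSO as negative control.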

[7] = BSK_BE3C_SRB: Viability Assessment in the BioMAP Diversity Plus: BE3C Assay (AID 2283028); details: primary human bronchial epithelial cells
Outline: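 SRB total-protein staining (0.1%, after TCA fixation) of chemically dosed human bronchial epithelial primary cells at 24 h; DMSO serves as the negative control for bidirectional curve fitting.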

[8] = read-out: Thrombomodulin, THBD (gene 7056); assay: BSK_3C_Thrombomodulin: BioMAP Diversity Plus: 3C Assay for Thrombomodulin Biomarker Activity (AID 2283029); details: primary human endothelial cells (HUVEC); actives raise or lower the signal
Outline: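 Primary human umbilical vein endothelial cells (3C system) were exposed to chemical for 24 h, then thrombomodulin levels were measured by ELISA. Activity was fitted bidirectionally against the DMSO negative control as baseline.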

[9] = read-out: Urokinase-type plasminogen activator receptor (uPAR), PLAUR (gene 5329); assay: BSK_4H_uPAR: BioMAP Diversity Plus: 4H Assay for Urokinase-type plasminogen activator receptor (uPAR) Biomarker Activity (AID 2283030); details: primary human endothelial cells (HUVEC); actives raise or lower the signal
Outline: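 Endpoint derived via bidirectional curve fitting against DMSO baseline; readout was ELISA detection of uPAR on umbilical vein endothelial cells at 24 h post-treatment, with SRB-stained parallel cultures assessing cytotoxicity.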

[10] = read-out: Vascular endothelial growth factor receptor 2 (Homo sapiens) (UniProt P35968); assay: BSK_4H_VEGFRII: BioMAP Diversity Plus: 4H Assay for Vascular endothelial growth factor receptor 2 (VEGFR2) Biomarker Activity (AID 2283031); details: primary human endothelial cells (HUVEC); actives raise or lower the signal
Outline: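 In this multiplexed HUVEC system, biomarker ELISA was performed after 24 h chemical exposure. Parallel SRB staining (TCA fixation, 560 nm) tracked cytotoxicity; DMSO served as baseline.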

[11] = read-out: Human Leukocyte Antigen - DR isotype (HLADR), HLA-DRA (gene 3122); assay: BSK_BE3C_HLADR: BioMAP Diversity Plus: BE3C Assay for Human Leukocyte Antigen - DR isotype (HLADR) Biomarker Activity (AID 2283032); details: primary human bronchial epithelial cells; actives raise or lower the signal
Outline: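 Human primary bronchial epithelial cells in the BE3C system were exposed to chemicals for 24 h, after which HLA-DR levels were quantified by ELISA. Activity was fitted bidirectionally, gain or loss of signal, against DMSO as negative control and baseline.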

[12] = read-out: Vascular cell adhesion molecule 1 (VCAM1), VCAM1 (gene 7412); assay: BSK_4H_VCAM1: BioMAP Diversity Plus: 4H Assay for Vascular cell adhesion molecule 1 (VCAM1) Biomarker Activity (AID 2283033); details: primary human endothelial cells (HUVEC); actives raise or lower the signal
Outline: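 Primary human umbilical vein endothelial cells were exposed to chemicals for 24 h, after which VCAM-1 was quantified by ELISA. Responses were fitted bidirectionally against DMSO as negative control and activity baseline.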

[13] = read-out: Interferon-gamma inducible Protein 10 (IP10), CXCL10 (gene 3627); assay: BSK_BE3C_IP10: BioMAP Diversity Plus: BE3C Assay for Interferon-gamma inducible Protein 10 (IP10) Biomarker Activity (AID 2283034); details: primary human bronchial epithelial cells; actives raise or lower the signal
Outline: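 Human primary bronchial epithelial cells were exposed to chemicals for 24 hours, after which IP-10 levels were measured by ELISA. Data were fitted bidirectionally against DMSO, which served as the negative control and activity baseline.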

[14] = read-out: Monokine induced gamma interferon (MIG), CXCL9 (gene 4283); assay: BSK_BE3C_MIG: BioMAP Diversity Plus: BE3C Assay for Monokine induced gamma interferon (MIG) Biomarker Activity (AID 2283035); details: primary human bronchial epithelial cells; actives raise or lower the signal;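 also: MIG protein measured by ELISA in BE3C cultures after 24 h of dosing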
Outline: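 MIG level was determined by ELISA after 24 h chemical treatment of primary human bronchial epithelial cells. Values were fitted bidirectionally with DMSO as the negative control and activity baseline.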

[15] = read-out: Plasminogen activator inhibitor-1 (PAI1), SERPINE1 (gene 5054); assay: BSK_BE3C_PAI1: BioMAP Diversity Plus: BE3C Assay for Plasminogen activator inhibitor-1 (PAI1) Biomarker Activity (AID 2283037); details: primary human bronchial epithelial cells; actives raise or lower the signal
Outline: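 Human primary bronchial epithelial cells were exposed to chemical for 24 h, then PAI-1 was quantified by ELISA. Activity was fitted bidirectionally relative to the DMSO negative control baseline.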

[16] = read-out: urokinase plasminogen activator (uPA), PLAU (gene 5328); assay: BSK_BE3C_uPA: BioMAP Diversity Plus: BE3C Assay for urokinase plasminogen activator (uPA) Biomarker Activity (AID 2283038); details: primary human bronchial epithelial cells; actives raise or lower the signal;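 also: uPA protein level quantified by ELISA in cell cultures; uPA read one day after compound addition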
Outline: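 Using confluent primary human lung bronchial epithelial cultures, we dosed chemicals, waited 24 h, then ran a uPA ELISA, fitting bidirectionally against DMSO.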

[17] = read-out: Urokinase-type plasminogen activator receptor (uPAR), PLAUR (gene 5329); assay: BSK_BE3C_uPAR: BioMAP Diversity Plus: BE3C Assay for Urokinase-type plasminogen activator receptor (uPAR) Biomarker Activity (AID 2283039); details: primary human bronchial epithelial cells; actives raise or lower the signal;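 also: uPAR protein level measured by ELISA on the cells; cells exposed to compound for one day before measurement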
Outline: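 Primary human bronchial epithelial cells were dosed with chemical and harvested 24 h later; uPAR was quantified by ELISA. Activity was fitted bidirectionally against DMSO as negative control and baseline.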

[18] = read-out: Monokine induced gamma interferon (MIG), CXCL9 (gene 4283); assay: BSK_3C_MIG: BioMAP Diversity Plus: 3C Assay for Monokine induced gamma interferon (MIG) Biomarker Activity (AID 2283021); details: primary human endothelial cells (HUVEC); actives raise or lower the signal
Outline: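 Primary human umbilical vein endothelial cells in the 3C system were exposed to chemical for 24 h, after which MIG was quantified by ELISA. Activity was fitted bidirectionally against DMSO as negative control and baseline.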

[19] = BSK_3C_Vis: BioMAP Diversity Plus: 3C Assay for Morphology Visualization (AID 2283025); details: primary human endothelial cells (HUVEC);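 also: fitted both ways so gain or loss versus DMSO counts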
Outline: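 Human umbilical vein endothelial cells in the 3C system were imaged by light microscopy 24 h after chemical dosing to record cell morphology. Activity was fitted bidirectionally against DMSO as negative control and baseline; the endpoint serves as a background control.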

[20] = read-out: Transforming growth factor beta 1 (TGFb1), TGFB1 (gene 7040); assay: BSK_BE3C_TGFb1: BioMAP Diversity Plus: BE3C Assay for Transforming growth factor beta 1 (TGFb1) Biomarker Activity (AID 2283036); details: primary human bronchial epithelial cells; actives raise or lower the signal
Outline: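 Human primary bronchial epithelial cells (BE3C system) were dosed with chemical and TGF-b1 levels measured by ELISA at 24 h. Activity was fitted bidirectionally relative to DMSO negative control as baseline.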

Measured: AC50

Chain of human Vitamin D Receptor (VDR), VDR (gene 7421) (P11473 whole entry, looked up): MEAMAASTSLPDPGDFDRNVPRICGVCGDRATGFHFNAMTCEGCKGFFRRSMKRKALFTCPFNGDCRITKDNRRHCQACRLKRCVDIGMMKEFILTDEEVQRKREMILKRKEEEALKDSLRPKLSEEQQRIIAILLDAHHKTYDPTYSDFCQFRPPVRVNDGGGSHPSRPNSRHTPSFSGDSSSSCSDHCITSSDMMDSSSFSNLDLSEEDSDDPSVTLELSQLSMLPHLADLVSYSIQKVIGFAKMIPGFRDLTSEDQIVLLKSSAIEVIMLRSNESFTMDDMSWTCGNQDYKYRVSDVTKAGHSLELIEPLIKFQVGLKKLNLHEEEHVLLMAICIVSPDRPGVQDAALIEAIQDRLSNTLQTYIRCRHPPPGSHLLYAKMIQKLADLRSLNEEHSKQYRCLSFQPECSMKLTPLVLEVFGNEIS

OCC(F)(F)OC(F)(F)C(F)(F)OC(F)(F)CO
not listed: [18] | [19] | [20]
inactive: all other assays above

Cc1ccc(O)cc1C
not listed: [2] | [4] | [5]
inactive: all other assays above

CCCCOCCOP(=O)(OCCOCCCC)OCCOCCCC
active: [19] 37.5 µM
not listed: [10] | [18]
inactive: all other assays above

CC(C)(C)c1ccccc1OP(=O)(Oc1ccccc1)Oc1ccccc1
inactive: [2] | [7] | [13] | [14] | [20] | [15] | [16] | [17]
active: [1] 20 µM | [3] 20 µM | [4] 5.01 µM | [19] 20 µM | [6] 11.1 µM | [8] 20 µM | [9] 34.4 µM | [11] 2.85 µM | [12] 20 µM

ClC(Cl)(Cl)c1ccccc1
not listed: [5] | [10] | [18]
inactive: all other assays above

C=CC(=O)OCC(F)(F)C(F)F
active: [8] 8.19 µM | [11] 44.9 µM | [12] 38.9 µM and 30 µM
inactive: [1] | [18] | [3] | [6] | [7] | [8] | [9] | [11] | [13] | [14] | [15] | [16] | [17]

CSC(C)(C)C=NO
not listed: [4] | [10] | [18]
inactive: all other assays above
